Source: PubChem BioAssay (NCATS)
Values joined by “and” are separate entries in the source; they are usually repeats but may differ in a detail not shown here. Equal values may be shown once. Inconclusive results are not listed. Some compounds were tested as several samples or in several runs, with calls that do not always agree. Active and inactive are the calls of the source. Calls follow the shape of the dose curve; as a rule, active = well fitted curve in the direction sought with a large enough effect; inconclusive = small, poorly fitted or top-dose-only effect, or another doubt; inactive = no such curve, though single readings can be large; an effect the other way counts as inactive or inconclusive.
% is scaled to controls: 0 for no effect and ±100 for the full control effect.

Biological target: Rap guanine nucleotide exchange factor 4 (Homo sapiens) (UniProt Q8WZA2)
Sequence (Q8WZA2 whole entry, looked up): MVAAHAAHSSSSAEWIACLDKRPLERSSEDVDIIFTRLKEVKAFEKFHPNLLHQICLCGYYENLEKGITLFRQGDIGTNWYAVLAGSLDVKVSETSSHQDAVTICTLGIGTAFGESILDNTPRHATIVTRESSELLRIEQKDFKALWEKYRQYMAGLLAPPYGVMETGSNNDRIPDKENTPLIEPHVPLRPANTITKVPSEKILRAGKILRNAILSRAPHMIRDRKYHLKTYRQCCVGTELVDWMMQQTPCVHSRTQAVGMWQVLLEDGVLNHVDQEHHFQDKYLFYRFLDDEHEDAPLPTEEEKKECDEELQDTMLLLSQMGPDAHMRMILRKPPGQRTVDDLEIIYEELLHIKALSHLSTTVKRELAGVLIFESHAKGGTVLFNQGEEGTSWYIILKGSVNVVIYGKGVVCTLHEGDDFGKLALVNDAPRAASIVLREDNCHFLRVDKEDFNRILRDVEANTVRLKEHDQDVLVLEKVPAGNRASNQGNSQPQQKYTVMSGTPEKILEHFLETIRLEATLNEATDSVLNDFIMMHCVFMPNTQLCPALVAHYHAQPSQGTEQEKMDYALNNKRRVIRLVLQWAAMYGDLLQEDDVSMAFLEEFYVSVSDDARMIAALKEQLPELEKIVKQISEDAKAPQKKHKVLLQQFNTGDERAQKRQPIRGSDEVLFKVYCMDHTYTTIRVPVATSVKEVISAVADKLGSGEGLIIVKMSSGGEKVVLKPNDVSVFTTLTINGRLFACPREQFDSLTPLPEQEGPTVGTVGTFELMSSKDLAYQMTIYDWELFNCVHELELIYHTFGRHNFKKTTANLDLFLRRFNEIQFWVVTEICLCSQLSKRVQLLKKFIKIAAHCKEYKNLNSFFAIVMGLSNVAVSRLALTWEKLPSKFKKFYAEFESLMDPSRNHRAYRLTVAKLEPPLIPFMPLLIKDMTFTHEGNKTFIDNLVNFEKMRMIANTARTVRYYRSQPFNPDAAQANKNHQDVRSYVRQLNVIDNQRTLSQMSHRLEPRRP
Test: Confirmatory qHTS for agonist of cAMP-regulated guanine nucleotide exchange factor 4 (EPAC2) (AID 1645884);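 also: nucleotide exchange releases bodipy-GDP from Rap1 and this lowers its fluorescence; nearly all actives have a fitted effect of over 65% in size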
Conditions: EPAC2 GEF activity, Rap1B-BODIPY-GDP fluorescence, percent relative to cAMP agonist control; series mostly up to 154 µM; activation: at the top concentration
For NC(=O)NC1NC(=O)NC1=O (configuration not stated), the “activation” value was -3.15% [at 271 µM] (inactive).
In the case of COc1ccc2cc(CCC(C)=O)ccc2c1, the outcome is reported as “inactive”.
With CC1(C)[C@@H](OC(=O)CCC(=O)O)CC[C@]2(C)[C@H]3C(=O)C=C4[C@@H]5C[C@@](C)(C(=O)O)CC[C@]5(C)CC[C@@]4(C)[C@]3(C)CC[C@@H]12 the outcome was “inactive”.

Biological target: Rap guanine nucleotide exchange factor 4 (Homo sapiens) (UniProt Q8WZA2)
Test: Confirmatory qHTS for antagonist of cAMP-regulated guanine nucleotide exchange factor 4 (EPAC2) (AID 1645885); also: nearly all actives have a fitted effect of over 25% in size; also: potency is read from the fitted curve at half-maximal effect
Conditions: EPAC2 Rap1B-BODIPY-GDP exchange fluorescence, biochemical; series mostly up to 202 µM; activity change, negative = inhibition: at the top concentration
With NC(=O)NC1NC(=O)NC1=O (configuration not stated) the “activity change, negative = inhibition” value was -3.05% (inactive).
In the case of COc1ccc2cc(CCC(C)=O)ccc2c1, the Potency is reported as 8.79 µM (active) and inactive.
For CC1(C)[C@@H](OC(=O)CCC(=O)O)CC[C@]2(C)[C@H]3C(=O)C=C4[C@@H]5C[C@@](C)(C(=O)O)CC[C@]5(C)CC[C@@]4(C)[C@]3(C)CC[C@@H]12, the Potency was 4.21 µM (active) and 4.13 µM (active).

Tested on: not listed separately
Test: NCATS anti-infectives library activity on HEK293 viability as a counter-qHTS vs the C. elegans viability qHTS (AID 1745854)
Conditions: HEK293 viability counter-screen; series mostly up to 41.8 µM; activity change, negative = cytotoxicity: at the top concentration
How it was run: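 Cytotoxicity counter-screen to a worm viability qHTS: CellTiter-Glo luminescence read 10 min after reagent addition. Compounds (final up to 41.7 uM, a 1:5 dilution series) incubated 24 hr at 37C with 1,500 HEK293 cells per well; digitonin control.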
In the case of CCN[C@H]1CN(CCCOC)S(=O)(=O)c2sc(S(N)(=O)=O)cc21, the “activity change, negative = cytotoxicity” value is reported as -3.77% (inactive).
With COc1ccc2cc(CCC(C)=O)ccc2c1 the “activity change, negative = cytotoxicity” value was 15.5% (inactive).
With O=C(O)CCCc1ccccc1 the “activity change, negative = cytotoxicity” value was -2.06% (inactive).
With Cc1cc(O)cc(C)c1Cl the “activity change, negative = cytotoxicity” value was -12.6% (inactive).
For O=c1[nH]c(=O)n([C@H]2C[C@H](O)[C@@H](CO)O2)cc1I, the “activity change, negative = cytotoxicity” value was 0.322% (inactive).
With O=C(O)CCCCC1CCSS1 (configuration not stated) the “activity change, negative = cytotoxicity” value was -6.29% (inactive).
